Measurements as given in PubChem BioAssay (NCI).
About 79,000 compounds went through this panel and 15% of them were active in at least one assay; those are over-represented in the sample as a whole. Cut-off read from the data, not from the text of the source: active = growth inhibition above about 70%; inactive = the rest.

What was measured:
[1] = NCI Yeast Anticancer Drug Screen. Data for the rad50 strain (AID 155);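 note: 0% = growth of vehicle-only cultures of the same strain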; conditions: S. cerevisiae rad50 strain growth inhibition; at 50.0 µM; hits give high values
In short: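 Genetically altered yeast (DNA repair pathway); compound treatment; growth inhibition vs vehicle ctrl.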

[2] = NCI Yeast Anticancer Drug Screen. Data for the mec2-1 strain (AID 157); conditions: S. cerevisiae mec2-1 strain, at 50.0 µM, hits give high values
In short: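 Yeast mec2-1 mutant treated with compound. Readout: growth inhibition vs vehicle controls.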

[3] = NCI Yeast Anticancer Drug Screen. Data for the sgs1 mgt1 strain (AID 161);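 note: 0% = growth of cultures given vehicle only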; conditions: S. cerevisiae sgs1 mgt1 strain, at 50.0 µM, hits give high values
In short: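 Read-out: growth inhibition vs vehicle controls. Cells: mutant yeast strain deficient in DNA damage repair.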

[4] = NCI Yeast Anticancer Drug Screen. Data for the cln2 rad14 strain (AID 165);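 note: 0% = growth equal to vehicle treated cultures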; conditions: S. cerevisiae cln2 rad14 strain, at 50.0 µM, hits give high values
In short: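 cln2 rad14 yeast strain; compound exposure; growth inhibition read vs vehicle controls.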

[5] = NCI Yeast Anticancer Drug Screen. Data for the bub3 strain (AID 167); conditions: S. cerevisiae bub3 mutant strain, at 50.0 µM, hits give high values
In short: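 Yeast carrying a defined mutation is treated with each compound, and growth is compared with that of vehicle-exposed cells to give inhibition.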

[6] = NCI Yeast Anticancer Drug Screen. Data for the mlh1 rad18 strain (AID 175); conditions: S. cerevisiae mlh1 rad18 strain growth inhibition; at 50.0 µM; hits give high values
In short: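 Yeast w/ defined DNA-repair lesions; compound exposure; growth vs vehicle controls → % inhibition.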

Measured: growth inhibition

NC1=NC(c2ccccc2)N=C(Nc2ccccc2)N1 (configuration not stated)
inactive: [1] 37.2% | [2] 1.4% | [3] 16.4% | [4] -15% | [5] 15.2% | [6] 41.6%

O=C1OC(c2ccccc2)=C/C1=C/c1ccc(Cl)cc1
inactive: [1] -1.2% | [2] -17.6% | [3] -6.65% | [4] -6.2% | [5] -7.3% | [6] -8.3%

O=C(CCC1CCCCC1)OC1CCCC1
inactive: [1] 12% | [2] -4.45% | [3] -2.7% | [4] -5.1% | [5] -2.3% | [6] 24.3%

CN(N=O)C(=O)NC(CCCCNC(=O)OCc1ccccc1)C(=O)OCc1ccccc1 (configuration not stated)
inactive: [1] 5.95% | [2] -10.1% | [3] -2.8% | [4] -22.4% | [5] 11.6% | [6] -11.2%

O=C(O)C1(NO)CCCCC1
inactive: [1] -6.9% | [2] 6.7% | [3] -11.8% | [4] -9% | [5] -12.6% | [6] -5.4%

O=C(Nc1ccc(Cl)c(Cl)c1)C(Cl)Cl
inactive: [1] 23.5% | [2] 15.1% | [3] 50.5% | [4] 30.2% | [5] 39.1% | [6] 10.3%

CCC(O)(c1ccc(OC)cc1)C(c1ccc(OCc2ccccc2)cc1)c1ccc(OCc2ccccc2)cc1 (configuration not stated)
inactive: [1] 18.9% | [2] -22.2% | [3] 5.5% | [4] 10.8% | [5] -10.1% | [6] -12.9%

Cc1c(C(=O)CSc2nc3ccccc3c(=O)n2-c2ccccc2)c(=O)n(-c2ccccc2)n1C
inactive: [1] -9.1% | [2] 0.45% | [3] -18.1% | [4] 37.7% | [5] -11.3% | [6] -12.9%

CCCCCCCC/C=C/CCCCCCCC(=O)NN(C)C
inactive: [1] -1.4% | [2] -7.6% | [3] -0.5% | [4] -59.2% | [5] -3.95% | [6] -11.3%

NC(=O)C(Cc1ccccc1)c1ccccc1 (configuration not stated)
inactive: [1] -12.2% | [2] -15.2% | [3] -7.55% | [4] -23% | [5] -16.6% | [6] 18.4%

CSC(=S)Nc1nc2ccc(Cl)cc2s1
inactive: [1] -1.45% | [2] 6.75% | [3] 15.3% | [4] 3.15% | [5] 17.7% | [6] 3.2%

O=C(O)c1ccc(CS(=O)c2ccccc2)c([N+](=O)[O-])c1 (configuration not stated)
inactive: [1] 8.2% | [2] -0.7% | [3] -1.45% | [4] 14.4% | [5] -4.9% | [6] 24.7%

Nc1nnc2nc(CC(=O)Cc3ccccc3)c(CC(=O)Cc3ccccc3)nn12
inactive: [1] 0.3% | [2] -5.55% | [3] 11.2% | [4] -17.9% | [5] 10.7% | [6] 9.35%

Cc1ccc(NC(=O)CSc2nnc(-c3ccc(N=Cc4ccc(Cl)cc4)cc3)o2)cc1
inactive: [1] 2.3% | [2] -36.9% | [3] 12.5% | [4] -59.8% | [5] -15.8% | [6] 18.6%

Cc1[nH]n(-c2ccccc2)c(=O)c1/C=N\C(N)=S
inactive: [1] -37% | [2] -37.9% | [3] -34.1% | [4] -50.9% | [5] -48% | [6] -25.1%

c1ccc2c(CCNC3=NCCO3)cccc2c1
inactive: [1] -11.1% | [2] -16.6% | [3] -10.8% | [4] -7.5% | [5] -1.6% | [6] 1.45%

O=C(O)c1cccc(NC(=O)C(F)(F)F)c1
inactive: [1] -1.1% | [2] 1.6% | [3] -18.9% | [4] -29.4% | [5] -6.05% | [6] -2.15%

CCc1ccc2c(c1)C(C)(CC)CCC2C (configuration not stated)
inactive: [1] -2.45% | [2] -6.5% | [3] -16.4% | [4] -43% | [5] -8.95% | [6] 8.7%

CCC(C(=O)O)c1ccc(OCc2ccccc2)cc1 (configuration not stated)
inactive: [1] 15.7% | [2] 2% | [3] -10.2% | [4] 18.7% | [5] 8.05% | [6] -2.95%

O=C1OCC2CC1C(=O)O2 (configuration not stated)
inactive: [1] -7.65% | [2] 0.3% | [3] 5.95% | [4] 4.7% | [5] -3.6% | [6] 6.65%

CC(O)CNC(=O)CC(C)CC(C)(C)C (configuration not stated)
inactive: [1] 45.7% | [2] 19.9% | [3] 24.9% | [4] 13.4% | [5] 25.4% | [6] 34%

O=C1c2ccccc2-c2ccc(N=Cc3cccs3)cc21
inactive: [1] 30.9% | [2] -5.65% | [3] -3.35% | [4] 9.4% | [5] 33.5% | [6] 11.7%

O=[N+]([O-])c1cc(F)ccc1Sc1ccccc1
inactive: [1] 49.2% | [2] 23.4% | [3] 38.9% | [4] 39.8% | [5] 20.6% | [6] 40.6%

COc1ccc(CCn2cnn3c(=O)c4ccccc4nc3c2=O)cc1OC
inactive: [1] -24% | [2] -29.9% | [3] -9.1% | [4] -0.8% | [5] -17.4% | [6] -20.9%

C=CCC(O)CC=C
inactive: [1] -8% | [2] -47.5% | [3] 7.15% | [4] -6.5% | [5] 5.2% | [6] -1.7%

O=[N+]([O-])c1ccc(CSc2ncnc3c2ncn3C2OC(CO)C(O)C2O)cc1 (configuration not stated)
inactive: [1] 10.7% | [2] 22.6% | [3] 9.5% | [4] -7.35% | [5] -4.05% | [6] -17.4%

CCCCn1nnnc1N
inactive: [1] 3.45% | [2] 6.4% | [3] -8.2% | [4] 12% | [5] 17.8% | [6] 6.85%

CCOC(=O)CCC(NC(=O)N1CCN(c2c(C)nc(C)[nH]c2=O)CC1)C(=O)OCC (configuration not stated)
inactive: [1] 11.6% | [2] -0.1% | [3] 10.6% | [4] -4.7% | [5] 12.7% | [6] 18.6%

O=S(=O)(O)c1ccc(N/N=C/c2ccccc2)cc1
inactive: [1] -9.45% | [2] 12.7% | [3] 12.1% | [4] 5.3% | [5] -10.2% | [6] 14.3%

CCOC(=O)CCC(NC(=O)C(CCC(=O)OCC)NC(=O)C(Cc1ccc([N+](=O)[O-])cc1)NC(C)=O)C(=O)NNC(=O)OC(C)(C)C (configuration not stated)
inactive: [1] -22.8% | [2] -28.4% | [3] -17% | [4] -3.35% | [5] -23.6% | [6] -7.3%

COC(=O)c1nsc(OC)c1Cl
inactive: [1] 22.1% | [2] -11.5% | [3] 15.8% | [4] 8.7% | [5] 23.6% | [6] 50.4%

CCCCCCCCCCCCCCCCC1Cc2ccccc2C1
inactive: [1] -12.6% | [2] 8% | [3] -12.8% | [4] -12.1% | [5] -4.15% | [6] -7.6%

CCCC(=O)Nc1cccc(Cl)c1
inactive: [1] 16.2% | [2] 9.05% | [3] 8.85% | [4] 7.65% | [5] -0.75% | [6] 2.35%

Nc1ccc(N)c(C(=O)O)c1
inactive: [1] -9.35% | [2] 15.1% | [3] 1.1% | [4] -2.5% | [5] -12.6% | [6] -8.9%

Cc1cc(Cl)ccc1OC(=O)NC1CCCCC1
inactive: [1] -2.5% | [2] 24.4% | [3] -2.35% | [4] -13.5% | [5] 30.4% | [6] 30.4%

O=C(O)NC(c1ccccc1)C(NC(=O)c1ccccc1)c1ccccc1 (configuration not stated)
inactive: [1] -0.45% | [2] -4.1% | [3] 5.75% | [4] 7.15% | [5] -7.35% | [6] 31.4%

COC(=O)C(Cc1cn(C(C)=O)c2ccccc12)P(=O)(OC)OC (configuration not stated)
inactive: [1] -13.3% | [2] -40.1% | [3] -5.25% | [4] 13% | [5] 25.4% | [6] -11.8%

[N-]=[N+]=NC1CC(n2ccc(=O)[nH]c2=O)OC1CO (configuration not stated)
inactive: [1] -16.6% | [2] -21.9% | [3] 3.3% | [4] -13.6% | [5] -12.8% | [6] -6.85%

CN(Cc1ccccc1)C(=O)c1ccc(C(=O)N(C)Cc2ccccc2)cc1
inactive: [1] 1.75% | [2] -1.65% | [3] 19.4% | [4] -3.95% | [5] 35.1% | [6] 40.2%

CCOC(=O)CCc1c[nH]c2ccccc12
inactive: [1] -12.3% | [2] -17.1% | [3] -9.9% | [4] -9.85% | [5] 0.2% | [6] -3.5%

N#CC(C#N)=CN1CCNC1=S
inactive: [1] 14.3% | [2] -1.2% | [3] 20.4% | [4] 16.6% | [5] 17.6% | [6] 17.6%

CC(C)(C)OC(=O)CC1(O)CCCCC1
inactive: [1] 4.15% | [2] -5.9% | [3] -6.05% | [4] 4.75% | [5] 4% | [6] 8.05%
